Cycloheximide cs: counter-screen hit for Shiga toxin inhibitors, cycloheximide; cell reporter, cycloheximide protein synthesis inhibition counterscreen; max response, %; 12% of 300,000 active; in the data active means max response mostly above about 13%, no sharp cut-off; inactive means mostly below about 14%; further: read at 38.3 µM for the half of the compounds with a filed dose; 0% is about no effect
Pf growth 96h: P. falciparum growth inhibition at 96 hour, primary screen for plastid delayed-death inhibitors; P. falciparum luciferase reporter growth, 96 h; Potency, µM (highest dose often 28.7 µM), inactives show at the top dose activity change, negative = inhibition, usual class: inhibitors; 6.9% of 320,000 active; AID 504834; further: potency means the concentration at half of the fitted maximal effect; on the % scale 0 is the no-effect control and ±100 the full control effect
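96 h incubation, 37 C, 5% CO2, of luciferase-reporter P. falciparum-infected RBCs (2% hematocrit, 0.05% parasitemia final) with test compounds; endpoint luminescence.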
Marburg entry inh: blocks Marburg virus binding to or entry into cells. Marburg virus pseudotyped entry inhibition, cell reporter. Potency, µM (highest dose often 37.8 µM), inactives show top-dose activity change, negative = inhibition, actives largely listed as inhibitors. 1.8% of 300,000 active. AID 540276; calls by dose curve; tested in HEK293 cells; further: potency means the concentration at half of the fitted maximal effect; on the % scale 0 is the no-effect control and ±100 the full control effect
Pf growth 48h: P. falciparum growth inhibition at 48 hours (one generation); P. falciparum luciferase growth in erythrocytes, 48 h; Potency, µM (series often up to 28.7 µM), for the others: top-dose activity change, negative = inhibition, hits mostly inhibitors; 5.9% of 310,000 active; AID 504832; further: potency means the concentration at half of the fitted maximal effect; on the % scale 0 is the no-effect control and ±100 the full control effect
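In quantitative HTS format, infected erythrocytes bearing luciferase-reporter parasites were treated for a single generation at 37 C. Luminescence after adding detection reagent served as the growth measure.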
Shiga toxin inh: Shiga toxin inhibition; Vero cells, Shiga toxin protein synthesis inhibition reporter; inhibition, % at 38.7 µM; 9.2% of 290,000 active; in the data active means inhibition mostly above about 28%, no sharp cut-off; inactive means mostly below about 43%; further: 0% is about no effect
Lassa entry inh: blocks Lassa virus binding to or entry into cells | Lassa virus pseudotype entry inhibition, cell reporter | 1.2% of 300,000 active | AID 540256 | Potency, µM (doses to about 37.9 µM), inactives show at the top dose activity change, negative = inhibition, hits mostly inhibitors; calls by dose curve; tested in HEK293 cells; further: potency means the concentration at half of the fitted maximal effect; on the % scale 0 is the no-effect control and ±100 the full control effect; nearly all actives have a fitted effect of over 50% in size
An asterisk follows results filed as active; i = inactive; ? = inconclusive; / = no result shown; [ ] = another dose, or the depositor's remark. Only some compounds are listed: those with a hit (about 19% of all), similar ones and a draw of the others. Unless noted, the call rests on the fitted dose curve; in most records, active means well fitted inhibition curve with a large enough effect; inconclusive means small, poorly fitted or top-dose-only effect, or another doubt; inactive means no such curve, though single readings can be large or run the other way.

SMILES	Cycloheximide cs	Pf growth 96h	Marburg entry inh	Pf growth 48h	Shiga toxin inh	Lassa entry inh
Cc1cc(C)c2sc(N(CCN(C)C)C(=O)CCS(=O)(=O)c3ccccc3)nc2c1	1	?	?	?	33	?
CN(CC(=O)Nc1cccc(F)c1)CC(=O)Nc1ccccc1-c1ccccc1	/	/	?	/	/	-4%[46.1 µM]
CC(=O)c1ccc(N2CCN(C(=O)c3cccc(Oc4ccccc4)c3)CC2)cc1	35*	?	?	-28%	35	3.2µM*
CC(=O)Oc1ccc2ccccc2c1C(NC(=O)Cc1ccccc1)c1ccccc1Cl (stereo not drawn)	4	27%	?	2.6µM*	-6	-6%
Cc1ccc2oc(/N=C(\N)NC(=O)C3CC3)nc2c1	55*	i	-2%	121%	65*	/
c1cncc(-c2nc(NCC3CCCO3)c3ccccc3n2)c1 (stereo not drawn)	-5	?	?	?	-17	?
COc1cccc(-c2ccc(-c3noc(-c4cccs4)n3)c(OC)n2)c1	-4	30%	-4%	2%	-24	?
O=C1c2ccccc2-c2c1cccc2C(=O)N1CCOCC1	-3	-2%	15%	-1%	-4	8%
c1ccc(Nc2nc(N3CCNCC3)nc(N3CCOCC3)n2)cc1	-1	?	11µM*	?	-7	8.9µM*
Cc1ccccc1OCCCN1CCCC1	-1	/	26%	24%	-13	-5%
O=C(Nc1ccc(F)cc1)c1nc(S(=O)(=O)Cc2ccccc2)ncc1Cl	6	54%	/	6%	11	/
O=C1c2ccccc2C(=O)c2c1cccc2N1CCOCC1	27*	103%	9%	15%	79*	-12%
COc1ccccc1OCC(=O)Nc1nc2c(s1)CCCC2	49*	1%	/	23%	78*	/
CCCCCCN1C2=NCCCN2c2ccccc21	-2	12µM*	/	?	-6	/
COc1ccc(CSc2cccc3cccnc23)cc1[N+](=O)[O-]	14	6.6µM*	39%	69%	49	11%
Cc1ccc(C(C)C)c(OCC(=O)Nc2nc3c(s2)CCCC3)c1	/	/	?	/	/	3.2µM*
O=C(O)c1ccc(/C=N/N2CCN(Cc3ccc(Cl)cc3)CC2)cc1	-3	11%	-6%[46.1 µM]	13%	3	-27%[46.1 µM]
Cc1cc(C)nc(NN=CC2=C(N3CCOCC3)/C(=C/c3ccc(Cl)cc3)CC2)n1	/	/	-16%[46.1 µM]	/	/	13%[46.1 µM]
CCOc1ccc(/C=C/c2nc(C#N)c(N3CCN(c4ccccc4)CC3)o2)cc1	/	/	18%[46.1 µM]	/	/	24%[46.1 µM]
CC(=O)Nc1ccc(Nc2ccc(S(=O)(=O)C(F)(F)F)cc2[N+](=O)[O-])cc1	12	?	-36%	15µM*	0	-17%
CSc1ccc(/C=N/NC(=O)c2ccc(C)c(C)c2)cc1	44*	-12%	-19%	30%	52*	?
O=C(C[n+]1cc(-c2ccc(Cl)cc2)n2c1CCC2)N1c2ccccc2Sc2ccccc21	-2	?	?	1.7µM*	-1	-17%
CC1CCCCC1NC(=O)CCCN1C(=O)c2ccccc2C1=O (stereo not drawn)	/	/	?	/	/	7%
CCc1ccc(N2C(=O)CN(Cc3cccs3)C2=S)cc1	28*	-6%	-4%	2%	12	-2%
Cc1csc2nc(-c3cccc(NS(C)(=O)=O)c3)cn12	/	/	/	/	/	15%[46.1 µM]
SMILES	Cycloheximide cs	Pf growth 96h	Marburg entry inh	Pf growth 48h	Shiga toxin inh	Lassa entry inh
CN(C)C(=O)CCc1ccc2c3c([nH]c2c1)[C@]1(CCc2ccccc2)[C@@H](C(=O)N2CCCCC2)C[C@H](CC(=O)NCCc2ccccn2)C(=O)N1CC3	/	/	8%	/	/	/
CCc1nnc(NC(=O)CN2CCN(c3nc(-c4ccccc4)cs3)CC2)s1	-6	9.3µM*	-3%	10µM*	-8	1%
O=C(Nc1cccc(Cl)c1)c1ccc(NCCCN2CCOCC2)c([N+](=O)[O-])c1	1	134%	10µM*	?	26	?
COc1ccc([C@@]2(C(C)C)ON(c3ccccc3C(F)(F)F)C2=O)cc1	/	0.29µM*	/	0.33µM*	/	/
CN1CC=C(/C=C/c2ccc(-c3ccccc3)cc2)CC1	43*	13µM*	/	?	84*	/
COc1cc([N+](=O)[O-])cc(/C=N/NC(=O)Cn2cncn2)c1O	0	24%	/	-15%	-5	/
